Assay results as given in PMC4552634, “A New Set of Chemical Starting Points with Plasmodium falciparum Transmission-Blocking Potential for Antimalarial Drug Discovery” (PLoS ONE, 2015).
In all, about 13,000 compounds went through this assay and about 3,200 (25%) showed an effect of 50% or more. The list shows a part of the results.

test system: P. falciparum stage V gametocytes; design: BacTiter-Glo ATP luminescence viability of purified stage V gametocytes in 384-well plates, per cent inhibition versus DMSO; conditions: 48 h, 5 µM; inhibitor

Row | Structure (SMILES) | % Inhibition [%]
1 | O=C(NCc1ccc(F)cc1)c1cc(Br)cc(N2CCN(c3ccncc3)CC2)c1 [TCMDC-135150] | 12
2 | Cn1nc(-c2ccc(S(=O)(=O)N3CCC(CN4CCC(c5c[nH]c6ccccc56)CC4)CC3)s2)cc1C(F)(F)F [TCMDC-140171] | 114.8
3 | O=C(NCc1ccc(Cl)c(Cl)c1)c1ccc(-c2nc3cc(F)c(F)cc3[nH]2)cc1 [TCMDC-140460] | 62.28
4 | CCC(Nc1noc(-c2c(-c3ccccc3)noc2C)n1)c1ccccc1 (stereo not drawn) [TCMDC-134200] | 3.321
5 | O=C(O)c1ccc(-c2c[nH]c3ncc(-c4ccc(Cl)cc4)cc23)cc1 [TCMDC-135860] | 22.96
6 | CC(C)(C(=O)Nc1ccc(C2CCC(NCC3CC3)CC2)c(Cl)c1)c1cccc(OC(F)F)c1 (stereo not shown) [TCMDC-134643] | 32
7 | COCCN(C)c1ccc(C(=O)Nc2ccccc2)cc1NS(=O)(=O)Cc1ccccc1 [TCMDC-134575] | 41.39
8 | O=c1cc(NCCCNCc2cccc(Oc3ccccc3)c2)[nH]c2ccccc12 [TCMDC-139309] | 31.54
9 | CN1CCN(c2ccnc3cc4c(cc23)N(C(=O)Nc2ccc(-c3ccncc3)c3ccccc23)CC4)CC1 [TCMDC-139371] | 4.895
10 | O=C(Nc1ccccc1-c1ccccc1)C1CCCN1C(=O)Nc1ccc(Cl)cc1 (stereo not drawn) [TCMDC-123648] | 32.25
11 | CCN(CC)CCN(Cc1ccc(-c2ccc(C(F)(F)F)cc2)cc1)C(=O)Cn1c(CCc2ccc(F)c(C#N)c2)nc(=O)c2ccccc21 [TCMDC-140957] | 85.6
12 | CN(C)c1ccnc2ccc(NC(=O)Nc3ccnc4ccccc34)cc12 [TCMDC-139749] | 70.09
13 | O=C(Nc1ccc(C(F)(F)F)cc1)c1cccc(S(=O)(=O)NC2CCN(CC3CCCCC3)C2)c1 (stereo not drawn) [TCMDC-132485] | -55.81
14 | O=[N+]([O-])c1cccc(CNCC2CCN(CCc3ccccc3)CC2)c1 [TCMDC-141210] | 2.081
15 | COc1ccc(Cl)cc1NC(=O)Nc1ccnc2ccccc12 [TCMDC-139457] | 13.69
16 | CC(C)=CCc1c(-c2ccc(O)cc2O)oc2c3c(cc(O)c2c1=O)OC(C)(C)C=C3 [TCMDC-124149] | 26.1
17 | O=C(CCc1cnc[nH]1)Nc1cccc(-c2cccc(-c3nc4ccccc4[nH]3)c2)c1 [TCMDC-132151] | 78.34
18 | Cc1ccccc1C1CCN(C2CCC(NC(=O)c3cncc(-c4ccccc4)c3)CC2)CC1 (stereo not drawn) [TCMDC-134111] | -71.64
19 | CC(CO)(CO)NCc1cc2c3ccccc3c(CNC(C)(CO)CO)cc2c2ccccc12 [TCMDC-137752] | 88.47
20 | Fc1ccc(-c2cc3ncnc(N4CCN(CCN5CCCC5)CC4)c3s2)cc1 [TCMDC-125053] | 6.032
21 | Clc1ccc(-c2nc3ccc(-c4ccc5nc(-c6ccc(Cl)cc6)[nH]c5c4)cc3[nH]2)cc1 [TCMDC-123460] | 1.652
22 | O=C(NCC1CCC(C(=O)NC2CCCc3ccccc32)CC1)c1ccc(O)c(-c2ccc(Cl)c(Cl)c2)c1 (stereo not shown) [TCMDC-140891] | 17.3
23 | C=C[C@]1(C)C[C@@H](OC(=O)c2cncn(COC)c2=O)[C@]2(C)[C@H](C)CC[C@]3(CCC(=O)[C@H]32)[C@@H](C)[C@@H]1O [TCMDC-141314] | 6.014
24 | CCCC1(NC[C@@H](O)[C@H](Cc2ccccc2)NC(=O)c2cc(NCC)cc(N3CCCCS3(=O)=O)c2)CCCC1 [TCMDC-135261] | 38.92

Row | Structure (SMILES) | % Inhibition [%]
25 | Cc1ccc(O)cc1Nc1ccnc2cc(-c3csc(CN(C)CCN(C)C)n3)ccc12 [TCMDC-138458] | 49.52
26 | CCCC(=O)NC(c1ccc(C)cc1)c1ccc2cccnc2c1O (stereo not shown) [TCMDC-123605] | 92.74
27 | Nc1cccc(CNCc2cccc(-c3cccc(-c4nc5ccc(F)cc5[nH]4)c3)c2)c1 [TCMDC-132941] | -20.24
28 | COc1ccc(NC(=O)C2c3ccccc3C(=O)N(C3CCCC3)C2c2cccs2)cc1OC (stereo not drawn) [TCMDC-124695] | 88.1
29 | CC1(C)N=C(NC(=O)c2cc([N+](=O)[O-])cc([N+](=O)[O-])c2)N=C(N)N1OCc1cccc2ccccc12 [TCMDC-131584] | -17.03
30 | O=C(c1cc(-c2ccccc2O)on1)N1CCN(C(c2ccccc2)c2ccccc2)CC1 [TCMDC-125470] | 18.53
31 | CCN(CCCN1CCCCC1)c1cc(C)nc(Nc2cc(C)ccc2C)n1 [TCMDC-132449] | 18.24
32 | COc1ccc(Cl)cc1S(=O)(=O)Nc1cccc(CCN2CCC(N3CCCCC3)CC2)c1 [TCMDC-134076] | 49.77
33 | O=C(N[C@@H](Cc1ccccc1)C(=O)NC1CCCCCC1)c1ccc(O)c(-c2ccc(Cl)c(Cl)c2)c1 [TCMDC-140845] | 40.83
34 | O=C(Nc1nc2ccc(Cl)cc2s1)c1csnn1 [TCMDC-125073] | -15.98
35 | N#Cc1cccc(NC(=O)Nc2cccc(OC3CCN(Cc4ccccc4)CC3)c2)c1 [TCMDC-139545] | 11.02
36 | Cc1cccc(Cn2ccc3c4c(N)nc(N)nc4ccc32)c1 [TCMDC-137814] | 60.36
37 | OCC1CCN(Cc2cccc(-c3cccc(-c4nc5ccc(C(F)(F)F)cc5[nH]4)c3)c2)CC1 [TCMDC-133129] | 41.06
38 | CN1CCN(CCCN(Cc2csc(-c3ccc(CNCc4ccccc4)cc3)n2)C(=O)Nc2cc(Cl)cc(Cl)c2)CC1 [TCMDC-141795] | 32.67
39 | Cc1ccc(NC(=O)c2ccc3nccnc3c2)cc1OC1CCN(Cc2ccc(F)cc2)CC1 [TCMDC-133748] | -13.13
40 | COc1ccc2ncc(F)c(CCN3C[C@H](CNCc4cc(F)c5c(c4)NC(=O)CO5)[C@H](O)C3)c2n1 [TCMDC-136203] | 28.74
41 | Cc1cc(=O)[nH]c(NC#N)n1 [TCMDC-123468] | 11.83
42 | CCCN1CCC2(CC1)NC(C(=O)NCCC(C)C)Cc1c2[nH]c2cc(Cl)ccc12 (stereo not drawn) [TCMDC-141295] | -32.44
43 | CCN1CCN(c2cc(C)c3cc(NC(=O)c4ccc(N(CC)CC)cc4)ccc3n2)CC1 [TCMDC-125574] | 18.21
44 | Cn1c(N)c(N=O)c(=O)[nH]c1=O [TCMDC-123469] | -4.943
45 | O=C(C=Cc1ccc(Cl)c(Cl)c1)NCCCCCN1CCC(CCNC(=O)C(c2ccccc2)c2ccccc2)CC1 [TCMDC-139570] | 77.62
46 | O=C(O)C(F)(F)F.c1cc(-c2ccc(CNCCCn3ccnc3)cc2)cc(-c2nc3ccccc3[nH]2)c1 [TCMDC-132541] | 99.24
47 | CNC(=O)c1cc(S(=O)(=O)N2CCN(c3ccccn3)CC2)c(C)s1 [TCMDC-124846] | 34.83
48 | COc1cc(NC(=O)c2cccs2)c(OC)cc1NC(=O)Nc1cccc(Cl)c1 [TCMDC-123531] | -32.35

Row | Structure (SMILES) | % Inhibition [%]
49 | COc1ccc2nccc([C@@H](O)CN3CCC(NCc4cnc5c(c4)NC(=O)CS5)CC3)c2c1 [TCMDC-141230] | 6.568
50 | Cc1nc(C)c(-c2ccc(Oc3ccc(OC(F)(F)F)cc3)cc2)c(OC(=O)c2ccccc2)c1Cl [TCMDC-137380] | 76.96
51 | CCOc1cccc2nc(NCCCNCc3ccc(Cl)c(Cl)c3)cc(NCCCNCc3ccc(Cl)c(Cl)c3)c12 [TCMDC-139413] | 102.1
52 | CC(C)(C)c1ccc(CNC(=O)/C=C/c2ccc(-c3nc4ccc(C(C)(C)C)cc4[nH]3)cc2)cc1 [TCMDC-140459] | 15.07
53 | CCC(=O)c1c(C)n(-c2ncnc3c2nc(C)n3-c2ccc(C)cc2C)c2ccccc12 [TCMDC-136513] | 51.77
54 | CCc1cc2c(cc1OCCN(C)C)N(C(=O)Nc1ccc(-c3ccncc3)c(Cl)c1)CC2 [TCMDC-139214] | 8.963
55 | Cc1cccc(C)c1NC1=NC(=S)N(c2cccc(Cl)c2)C12CCC(C(C)(C)C)CC2 (stereo not shown) [TCMDC-124101] | -11.15
56 | COCCN1CCN(Cc2ccc(-c3ccc(-c4nc5c(C)cccc5[nH]4)s3)cc2)CC1 [TCMDC-133021] | 2.979
57 | COc1ccc2ncc(F)c(CCN3C[C@H](CNCc4cc(C#N)c5c(c4)OCCO5)[C@H](O)C3)c2n1 [TCMDC-136275] | 16.8
58 | CC1CN(c2ccnc3ccc(Sc4ccc(Oc5ccccc5)cc4)cc23)CC(C)N1 (stereo not drawn) [TCMDC-135857] | 94.55
59 | O=c1c2ccccc2[nH]c2cc(Cl)ccc12 [TCMDC-123989] | -7.86
60 | Cc1ccc(NC(=O)c2ccc(CN3CCCN(Cc4cccc(Cl)c4)CC3)cc2)cc1C [TCMDC-136426] | -8.077
61 | Cc1cccc(OCCCCON2C(N)=NC(N)=NC2(C)C)c1C [TCMDC-131662] | 9.727
62 | Cc1cc(-c2ccc(CN3Cc4ccccc4C3)cc2)ccc1S(=O)(=O)NCCN1CCCC1 [TCMDC-132293] | 17.83
63 | COc1ccccc1-c1csc(C(=O)NCC2CCN(Cc3ccc(C(C)(C)C)cc3)C2)c1 (stereo not shown) [TCMDC-134511] | -88.72
64 | Nc1nc(N)c2c(Oc3ccc(Cl)c(Cl)c3)cccc2n1 [TCMDC-137740] | -61.22
65 | CCOC(=O)C1=C(C)NC2=C(C(=O)CCC2)C1c1cn(Cc2ccc(Cl)cc2Cl)nc1-c1ccccc1 (stereo not shown) [TCMDC-125393] | -36.58
66 | CN(C)c1ccc(NC(=O)Nc2ccnc3ccc(Br)cc23)cc1 [TCMDC-139326] | -66.68
67 | N#Cc1ccc(C=Cc2nccc3c2[nH]c2ccccc23)cc1 [TCMDC-124483] | -0.1389
68 | CC(C)COc1ccc(Cl)cc1Nc1nc(-c2nc3ccccc3[nH]2)cs1 [TCMDC-137041] | 2.246
69 | N#Cc1cccc(NC(=O)Nc2cccc(-c3cccc(-c4nc5ccc(C(F)(F)F)cc5[nH]4)c3)c2)c1 [TCMDC-133195] | -34.96
70 | c1ccc2c(NCCCCCCCNc3ccnc4ccccc34)ccnc2c1 [TCMDC-137897] | 122.9
